Measured values published in PubChem BioAssay.
Calls of active or inactive are those of the source. Unless noted, no rule for the calls is given here.

Key:
[1] = anti-His antibody binders, primary screen, artefact control for SMM control protein annotation, biochemical, small-molecule microarray, 635 nm fluorescence (AID 1128); details: anti-His Alexa647 antibody binding, higher = more signal;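 also: score merges feature fluorescence with signal-to-noise for each printed compound spot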
[2] = tested on: Human papillomavirus type 1a E7 protein (residues 1-88); test: HPV1a E7 small-molecule binders, primary screen, biochemical, small-molecule microarray, residues 1-88, 635 nm (AID 1129); details: small-molecule microarray binding, fluorescence 635 nm; higher = more signal
[3] = target: Focal adhesion kinase 1 (Homo sapiens) (UniProt Q05397); test: small-molecule microarray binders of FAK, primary screen, biochemical, 635/667 nm fluorescence, BSA, DTT (AID 1130); details: PTK2 binding, 635 nm fluorescence, higher = more signal;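 also: composite of spot emission at 667 nm and signal to noise over triplicate slides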
Focal adhesion kinase 1 (Homo sapiens), sequence (Q05397 whole entry, looked up): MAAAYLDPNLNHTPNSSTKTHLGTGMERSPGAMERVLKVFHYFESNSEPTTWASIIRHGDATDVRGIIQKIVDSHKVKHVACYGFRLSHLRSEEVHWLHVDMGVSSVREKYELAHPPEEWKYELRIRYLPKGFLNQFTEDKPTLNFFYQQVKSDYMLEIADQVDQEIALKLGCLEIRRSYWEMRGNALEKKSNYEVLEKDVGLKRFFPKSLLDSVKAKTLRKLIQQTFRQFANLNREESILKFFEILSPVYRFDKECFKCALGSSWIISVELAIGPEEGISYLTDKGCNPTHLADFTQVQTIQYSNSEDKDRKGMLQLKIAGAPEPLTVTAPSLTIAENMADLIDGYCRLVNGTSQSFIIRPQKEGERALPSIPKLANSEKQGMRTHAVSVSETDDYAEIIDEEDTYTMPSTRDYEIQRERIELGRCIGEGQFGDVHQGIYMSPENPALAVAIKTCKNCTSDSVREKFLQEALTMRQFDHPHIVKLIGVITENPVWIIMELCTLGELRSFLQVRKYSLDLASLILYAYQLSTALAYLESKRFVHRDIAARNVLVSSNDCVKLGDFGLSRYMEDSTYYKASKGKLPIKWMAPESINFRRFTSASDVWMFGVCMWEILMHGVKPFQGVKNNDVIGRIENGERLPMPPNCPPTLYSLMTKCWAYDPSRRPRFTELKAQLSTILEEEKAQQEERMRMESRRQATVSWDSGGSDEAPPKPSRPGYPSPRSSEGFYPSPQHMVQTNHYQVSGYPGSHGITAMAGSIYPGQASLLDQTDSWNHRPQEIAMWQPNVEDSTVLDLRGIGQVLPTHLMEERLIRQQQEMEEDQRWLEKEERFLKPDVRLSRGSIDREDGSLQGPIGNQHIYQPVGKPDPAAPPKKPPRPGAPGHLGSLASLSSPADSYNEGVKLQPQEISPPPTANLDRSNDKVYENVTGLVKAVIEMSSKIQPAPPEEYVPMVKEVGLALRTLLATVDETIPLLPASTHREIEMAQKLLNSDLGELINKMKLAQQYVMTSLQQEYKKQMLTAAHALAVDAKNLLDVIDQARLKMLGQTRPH

[4] = tested on: Fibrinogen (Alexa647-labelled); test: fibrinogen binders on compound microarrays, profiling panel, artefact control for SMM control-protein annotation, biochemical, small-molecule microarray, 635/667 nm fluorescence (AID 1131); details: fibrinogen-A647 binding fluorescence, higher = more signal;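 also: z-score merges 667 nm fluorescence with per-spot signal-to-noise over triplicate slides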
[5] = target: Follistatin (Homo sapiens) (UniProt P19883); test: follistatin binders on small-molecule microarrays, primary screen, biochemical, small-molecule microarray, 635/667 nm fluorescence (AID 1132); details: FST binding, 635 nm fluorescence, higher = more signal
Follistatin (Homo sapiens), sequence (P19883 whole entry, looked up): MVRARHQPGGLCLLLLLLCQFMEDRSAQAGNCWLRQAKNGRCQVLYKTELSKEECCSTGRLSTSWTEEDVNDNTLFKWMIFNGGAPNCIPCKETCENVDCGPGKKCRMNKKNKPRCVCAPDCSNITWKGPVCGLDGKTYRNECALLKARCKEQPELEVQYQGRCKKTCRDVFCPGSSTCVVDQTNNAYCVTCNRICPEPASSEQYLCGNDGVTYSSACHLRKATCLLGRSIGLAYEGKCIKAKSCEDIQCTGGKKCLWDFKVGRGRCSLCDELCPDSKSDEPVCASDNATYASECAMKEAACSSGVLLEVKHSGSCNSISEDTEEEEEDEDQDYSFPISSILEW

[6] = target: Fibroblast growth factor 2 (Homo sapiens) (UniProt P09038); test: FGF2 binders on small-molecule microarrays, primary screen, biochemical, small-molecule microarray, 635/667 nm fluorescence (AID 1133); details: small-molecule microarray binding, FGF2, fluorescence 635/667; higher = more signal
Fibroblast growth factor 2 (Homo sapiens), sequence (P09038 whole entry, looked up): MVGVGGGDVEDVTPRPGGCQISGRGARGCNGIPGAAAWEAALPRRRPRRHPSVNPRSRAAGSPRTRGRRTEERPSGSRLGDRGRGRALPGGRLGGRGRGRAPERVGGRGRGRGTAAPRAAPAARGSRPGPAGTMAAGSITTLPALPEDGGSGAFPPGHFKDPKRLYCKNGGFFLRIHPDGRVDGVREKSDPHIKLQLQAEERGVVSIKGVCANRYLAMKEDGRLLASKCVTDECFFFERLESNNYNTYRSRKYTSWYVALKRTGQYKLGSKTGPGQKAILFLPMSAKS

[7] = mitochondrial membrane potential change in A549 cells, profiling panel, cell-based, JC-1 fluorescence, basal, 24 h, 100 nL (AID 1138); details: higher = more signal;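 also: A549 lung adenocarcinoma cells under basal conditions with no added stimulus; test concentration not given here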
Lefty1 = Lefty1 binders on small-molecule microarrays, primary screen, biochemical, small-molecule microarray, 635/667 nm fluorescence (AID 1139); details: small-molecule microarray binding, fluorescence 635/667; higher = more signal
[8] = tested on: wheat germ agglutinin (Triticum aestivum), Alexa647-labelled; test: wheat germ agglutinin binders on compound microarrays, profiling panel, artefact control for SMM control-protein annotation, biochemical, small-molecule microarray, 635/667 nm fluorescence (AID 1140); details: WGA-A647 binding, 635 nm fluorescence, higher = more signal;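 also: score merges 667 nm feature emission with signal to noise over triplicate slides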
[9] = target: Luciferin 4-monooxygenase (Photinus pyralis) (UniProt P08659); test: firefly luciferase enzyme inhibitors, primary screen, biochemical, luminescence, purified enzyme, 2006 set (AID 1141); details: SteadyGlo luminescence, 30 min, higher = more signal, called active from +8 up or from −8 down;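 also: cell-free assay with purified firefly luciferase at 100 ng per well in PBS; test concentration not given here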
Luciferin 4-monooxygenase (Photinus pyralis), sequence (P08659 whole entry, looked up): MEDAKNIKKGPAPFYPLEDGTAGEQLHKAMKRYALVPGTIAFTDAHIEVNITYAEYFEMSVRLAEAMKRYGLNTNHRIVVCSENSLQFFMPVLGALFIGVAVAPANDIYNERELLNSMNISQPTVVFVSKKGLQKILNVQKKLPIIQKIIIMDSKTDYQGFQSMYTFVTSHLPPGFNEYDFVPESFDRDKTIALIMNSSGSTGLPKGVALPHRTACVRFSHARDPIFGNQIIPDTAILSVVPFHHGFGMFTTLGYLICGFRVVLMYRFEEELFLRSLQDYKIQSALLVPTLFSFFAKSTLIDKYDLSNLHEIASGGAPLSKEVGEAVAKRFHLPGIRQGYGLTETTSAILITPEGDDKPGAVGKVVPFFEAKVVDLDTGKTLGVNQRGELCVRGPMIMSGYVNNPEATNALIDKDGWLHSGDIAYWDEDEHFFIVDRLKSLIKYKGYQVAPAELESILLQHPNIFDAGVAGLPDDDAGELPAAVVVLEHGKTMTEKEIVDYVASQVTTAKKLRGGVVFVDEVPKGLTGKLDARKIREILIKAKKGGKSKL

[10] = tested on: Wnt5a (protein binding on small-molecule microarray); test: Wnt5a binders on small-molecule microarray, primary screen, biophysical, 635/667 nm fluorescence (AID 1142); details: 635 nm fluorescence, higher = more signal;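 also: fluorescence read at 667 nm with signal to noise per printed feature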
[11] = cell viability in Huh7 cells, primary screen, cytotoxicity control for HCV replication inhibitor project, CellTiter-Glo luminescence, basal, 48 h (AID 1143); details: Huh7 HCV replicon, higher = more signal, called active from +8 up or from −8 down;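 also: Huh7 hepatoma cells carrying a hepatitis C replication reporter with no stimulus; test concentration not given here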
[12] = P. aeruginosa biofilm formation inhibitors, primary screen, PAO1 strain, BacTiter-Glo luminescence, LB-PBS (AID 1144); details: 12 h, higher = more signal
[13] = CREB reporter modulators without forskolin, primary screen, cell-based, PC12, CRE-LacZ reporter, unstimulated (AID 1145); details: no forskolin, luminescence, 4.5 h, higher = more signal, called active from +8 up or from −8 down
[14] = CREB reporter modulators under forskolin, primary screen, cell-based, PC12, CRE-LacZ reporter, forskolin-stimulated (AID 1146); details: luminescence, 4.5 h, higher = more signal, called active from +8 up or from −8 down;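 also: PC12 cells with 6xCRE LacZ reporter stimulated by forskolin 10 µM; beta-galactosidase reporter signal reflecting CREB driven transcription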
[15] = target: Streptavidin (Streptomyces avidinii) (UniProt P22629); test: streptavidin binders on small-molecule microarray, primary screen, artefact control for SMM compound annotation, biophysical, 635/667 nm fluorescence (AID 1147); details: streptavidin binding, higher = more signal;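 also: signal reflects streptavidin binding to arrayed compounds as a control protein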
Streptavidin (Streptomyces avidinii), sequence (P22629 whole entry, looked up): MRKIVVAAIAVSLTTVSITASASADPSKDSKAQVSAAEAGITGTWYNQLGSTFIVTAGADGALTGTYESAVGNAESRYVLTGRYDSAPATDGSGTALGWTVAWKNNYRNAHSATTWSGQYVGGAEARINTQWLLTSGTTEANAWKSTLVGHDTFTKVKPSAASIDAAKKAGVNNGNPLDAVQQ

[16] = small-molecule binders of probe aInhba, primary screen, biochemical, small-molecule microarray, 635/667 nm fluorescence (AID 1148); details: higher = more signal;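 also: score merges 667nm spot fluorescence with signal-to-noise for antibody binding to printed compounds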
Torsin-1A (Homo sapiens) [17] = target: Torsin-1A (Homo sapiens) (UniProt O14656); test: torsin A binders from cell lysate, primary screen, small-molecule microarray, wild-type, 635/667 nm (AID 1149); details: COS7 hTOR1A-WT lysate, 635 nm fluorescence, higher = more signal
Torsin-1A (Homo sapiens), sequence (O14656 whole entry, looked up): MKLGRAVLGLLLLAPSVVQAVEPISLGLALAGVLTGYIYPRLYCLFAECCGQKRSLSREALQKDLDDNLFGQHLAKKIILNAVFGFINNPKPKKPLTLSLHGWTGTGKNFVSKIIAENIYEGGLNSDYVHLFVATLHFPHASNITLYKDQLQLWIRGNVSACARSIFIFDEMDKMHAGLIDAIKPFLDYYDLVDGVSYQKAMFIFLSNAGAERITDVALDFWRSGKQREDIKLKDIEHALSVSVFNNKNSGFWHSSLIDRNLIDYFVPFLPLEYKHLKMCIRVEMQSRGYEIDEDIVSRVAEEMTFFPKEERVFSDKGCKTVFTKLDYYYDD

Torsin-1A (Homo sapiens) [18] = target: Torsin-1A (Homo sapiens) (UniProt O14656); test: small-molecule binders of mutant TOR1A in lysate, primary screen, cell lysate, small-molecule microarray, COS7 lysate, 635/667 nm fluorescence (AID 1150); details: COS7 hTOR1A mutant lysate, 635 nm fluorescence, higher = more signal;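 also: score pools 667 nm emission and signal to noise measuring lysate protein binding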
[19] = tested on: Sonic hedgehog protein (Shh); test: small-molecule binders of Shh protein, primary screen, biochemical, small-molecule microarray, 635/667 nm fluorescence (AID 1151); details: small-molecule microarray binding, 635 nm fluorescence; higher = more signal;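 also: Shh protein binding to compounds spotted on small-molecule microarray slides; score combines spot fluorescence intensity with signal-to-noise across triplicate slides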

Row | SMILES | composite z-score [1] | composite z-score [2] | composite z-score [3] | composite z-score [4] | composite z-score [5] | composite z-score [6] | z-score [7] | composite z-score (Lefty1) | composite z-score [8] | z-score [9] | composite z-score [10] | z-score [11] | z-score [12] | z-score [13] | z-score [14] | composite z-score [15] | composite z-score [16] | composite z-score (Torsin-1A (Homo sapiens) [17]) | composite z-score (Torsin-1A (Homo sapiens) [18]) | composite z-score [19]
1 | COc1ccccc1CN1C(=O)c2ccccc2[C@](Cc2ccccc2I)(C(=O)NC2CC2)[C@@H]1c1ccc(CO)cc1 | 1.74 | 1.26 | 0.646 | 0.987 | 1.32 | 1.55 | 1.16 | 1.16 | 0.52 | 0.985 (inactive) | 0.811 | -4.58 (inactive) | -0.0735 (inactive) | 0.324 (inactive) | -0.572 (inactive) | 0.662 | 0.0374 | 0.427 | 0.71 | 2.06
2 | C=CC[C@@]1(C(=O)NCc2ccccc2)N=C(c2ccc(OCCCO)cc2)O[C@@H]1c1ccccc1CN=[N+]=[N-] | 1.8 | 1.22 | 1.06 | 0.995 | 1.29 | -0.204 | 0.903 | -0.0518 | 0.888 | -0.876 (inactive) | 0.521 | -3.66 (inactive) | -0.315 (inactive) | 3.13 (inactive) | 2.93 (inactive) | 0.579 | 0.122 | -0.805 | 0.287 | -0.629
3 | O=C1O[C@@H](c2ccccc2)[C@@H](c2ccccc2)N2[C@@H](c3ccccc3OCCO)[C@]3(C(=O)Nc4ccc(C#CC5(O)CCCCCC5)cc43)[C@@H](C(=O)NC[C@H](O)c3ccccc3)[C@H]12 | 1.82 | 1.2 | 1.03 | -0.51 | 1.17 | 0.106 | -1.15 | 1.54 | 1.21 | -0.215 (inactive) | 0.602 | -6.25 (inactive) | 0.813 (inactive) | 0.0776 (inactive) | 1.12 (inactive) | 0.329 | 1.09 | -0.179 | 0.251 | 2.17
4 | COC(=O)c1c(CC[C@@H](CO)NC(=O)Nc2ncn[nH]2)oc(C(=O)Cc2ccccc2)c1C(=O)OC | 0.936 | 0.466 | 0.108 | 0.915 | 1.08 | 1.58 | -0.491 | 0.895 | 0.467 | 1.03 (inactive) | -0.0403 | 0.31 (inactive) | 0.152 (inactive) | -0.0106 (inactive) | 0.352 (inactive) | 1.36 | 0.0342 | 1.49 | 0.837 | 1.1
5 | C=CCC(OC(C)=O)[C@@H]1[C@@H](N(Cc2ccc(-c3ccccc3)cc2)C(=O)c2ccc(C)cc2)c2cc(OCCCO)ccc2N1C(=O)c1ccc2ccccc2n1 (stereo not given in full) | -0.512 | -0.0119 | -0.0203 | -0.459 | 0.0869 | -0.006 | 3.18 | -0.135 | -0.0101 | -1.9 (inactive) | -0.162 | -1.16 (inactive) | -1.41 (inactive) | 5.54 (inactive) | -0.523 (inactive) | 0.105 | 0.173 | -0.211 | 0.115 | 0.794
